# Screens (PubChem)
# ELG1 genotox: qHTS screen for small molecules that induce genotoxicity in human embryonic kidney (HEK293T) cells expressing luciferase-tagged ELG1 | HEK293T ELG1-luciferase reporter, luminescence, 16 h | Potency, µM (top dose mostly 46 µM), for the others: top-dose activity change, positive = activation, hits mostly activators | actives 1.3% (n = 330,000); further: % of control where 0% means no effect; nearly all actives have a fitted effect of over 60% in size
#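 Step 1: seed 2,000 HEK293T ELG1-luciferase cells per well. Step 2: add compound or DMSO, incubate 16 hr at 37 °C. Step 3: ONE-Glo, 30 min at room temperature, read luminescence.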
# Rab9 prom act: qHTS Assay for Rab9 Promoter Activators; Huh7 Rab9 promoter-luciferase reporter, luminescence, 24 h; Potency, µM (highest dose often 9.22 µM), for inactives: at the top dose activation, negative = inhibition, usual class: activators; actives 2.8% (n = 320,000); further: % of control where 0% means no effect; nearly all actives have a fitted effect of over 60% in size
#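 Promoter activation is measured as luciferase luminescence in Huh7 cells stably transfected with a Rab9 promoter–luciferase construct, following 24 h compound exposure at 37 °C and 10 min reagent incubation at ambient temperature.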
# ELG1 repair inh: qHTS screen for small molecules that inhibit ELG1-dependent DNA repair in human embryonic kidney (HEK293T) cells expressing luciferase-tagged ELG1; actives 2.3% (n = 330,000); HEK293T ELG1-luciferase reporter, luminescence, 16 h; DNA damage induced by 5-fluorouridine; AID 504467, 2011; Potency, µM (series often up to 46.1 µM), for the others: at the highest dose activity change, negative = inhibition, actives largely listed as inhibitors; further: on the % scale 0 is the no-effect control and ±100 the full control effect; nearly all actives have a fitted effect of over 55% in size
#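 5-Fluorouridine DNA damage + compound/DMSO, 2,000 cells/well, 16 h, 37 °C/5% CO2. ONE-Glo, 30 min RT, luminescence. Readout = decrease in reporter signal.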
# SMN2 splice enh: qHTS Assay for Enhancers of SMN2 Splice Variant Expression | HEK293 SMN2-luciferase splicing reporter, luminescence, 30-36 h | Potency, µM (series often up to 46.1 µM), for the others: at the highest dose activity change, positive = activation, hits mostly activators | actives 2.8% (n = 210,000) | AID 1458, 2008; further: % of control where 0% means no effect; nearly all actives have a fitted effect of over 55% in size
#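 HEK293 cells carry an SMN2 […]–luciferase reporter in which exon 7 inclusion puts luciferase in frame. Cells were plated 10-12 h before compound addition, then incubated 30-36 h at 37C. ONE-Glo luminescence was read; sodium butyrate at 4.5 mM final served as control.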
# FLuc modulator: qHTS profiling assay for firefly luciferase inhibitor/activator using purifed enzyme and Km concentrations of substrates (counterscreen for miR-21 project). actives 6.9% (n = 360,000). Potency, µM (top dose mostly 57.5 µM), for inactives: at the top dose activity change, negative = inhibition, actives largely listed as inhibitors. Luciferin 4-monooxygenase (Photinus pyralis), P08659. AID 588342, 2011. purified FLuc, Km substrates, luminescence inhibition;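 further: plate controls were vehicle for no effect and reference inhibitor for full effect; nearly all actives have a fitted effect of over 55% in size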
# Target sequence (P08659 whole entry, looked up): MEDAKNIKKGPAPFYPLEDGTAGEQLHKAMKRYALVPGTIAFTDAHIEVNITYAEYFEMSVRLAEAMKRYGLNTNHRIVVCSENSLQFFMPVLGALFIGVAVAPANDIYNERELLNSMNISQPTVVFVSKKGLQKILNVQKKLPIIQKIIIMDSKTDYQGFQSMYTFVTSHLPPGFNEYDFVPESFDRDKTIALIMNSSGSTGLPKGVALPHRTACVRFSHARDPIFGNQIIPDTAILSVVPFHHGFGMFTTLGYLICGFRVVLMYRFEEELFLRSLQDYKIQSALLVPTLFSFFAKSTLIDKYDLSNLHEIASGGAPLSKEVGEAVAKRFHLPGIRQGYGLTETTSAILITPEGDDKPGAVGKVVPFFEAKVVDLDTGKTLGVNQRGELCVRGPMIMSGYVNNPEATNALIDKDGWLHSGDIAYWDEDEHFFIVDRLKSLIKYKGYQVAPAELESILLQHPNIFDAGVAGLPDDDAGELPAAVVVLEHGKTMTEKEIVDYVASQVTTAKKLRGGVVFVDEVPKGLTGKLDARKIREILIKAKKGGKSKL
#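 Biochemical qHTS of compounds, final roughly 60 µM downward over six points, against 10 nM purified firefly luciferase using Km concentrations of substrates (10 uM D-luciferin, 10 uM ATP) in Tris acetate pH 7.5 buffer; luminescence output.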
# NPC1 prom act: qHTS Assay for NPC1 Promoter Activators. Huh7 NPC1 promoter luciferase reporter, 24 h. Potency, µM (series often up to 9.22 µM), without a hit: top-dose activation, actives largely listed as activators. actives 2.4% (n = 320,000). AID 485313, 2010; further: % of control where 0% means no effect; nearly all actives have a fitted effect of over 60% in size
#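 Luciferase expression driven by the NPC1 promoter was measured in stably transfected Huh7 cells after a 24 h compound incubation, using a luciferase reagent and a luminescence read.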
# * hit, by the source's call; ? = inconclusive; . = not tested or not shown; [ ] = remark or other dose. A selection: hits, their analogues and other compounds. The true share with any hit is near 9.2%. The call rests on the fitted dose curve; in most records, active means well fitted curve in the direction sought with a large enough effect; inconclusive means small, poorly fitted or top-dose-only effect, or another doubt; inactive means no such curve, though single readings can be large; an effect the other way counts as inactive or inconclusive. Potency means the concentration at half of the fitted maximal effect.
SMILES,ELG1 genotox,Rab9 prom act,ELG1 repair inh,SMN2 splice enh,FLuc modulator,NPC1 prom act
CCOC(=O)c1sc(=N)n(-c2ccc(OC)cc2)c1C,?,26%,?,14%,19µM*,30%
COc1ccc(NC(=O)c2sc3nc(N4CCCC4)c4c(c3c2N)CC(C)(C)OC4)cc1,1%,-5%,5.8µM*,.,-2%,-11%
COc1ccc2sc3ccccc3c(=O)c2c1,?,?,?,15%,6.7µM*,?
C=CCOc1c(OC)cc(/C=N/Nc2cccc(C(=O)O)c2)c(Br)c1Br,?,3.2µM*,?,14µM*,?,2.5µM*
Cc1ccc(SC[C@H](CC(C)C)N2CCN(C)CCC2=O)cc1,?,3.5µM*,?,.,15µM*,?
CN1N=C(C(=O)N2CCc3c([nH]c4ccccc34)C2c2ccccc2Cl)CCC1=O (stereo not drawn),?,5µM*,?,.,15µM*,14%
CC(=O)c1cnc(Nc2cccc(Cl)c2Cl)s1,?,?,?,13µM*,?,23%
O=C(c1cc(C2CC2)nn1-c1ccccc1)N1CCN(Cc2c(F)cccc2Cl)CC1,-1%,2%,?,.,.,-2%
CC(CN1CCCC1)C(=O)NN (stereo not drawn),0%,-4%,-5%,-8%,0%,-5%
O=C(c1ccc(-c2ccccc2Cl)o1)N1CCCC(C(F)(F)F)C1 (stereo not drawn),?,?,?,.,13µM*,29%
CC1(C)CC(=O)C(C(=O)/C=C/c2ccco2)C(=O)C1,1%,1%,15%,-1%,-8%,4%
Cc1ccc(C(=O)Nc2ccc3c(c2)OCO3)cc1S(=O)(=O)N1CCOCC1,0%,29%,?,.,?,?
Cc1ccc(C2CC(c3cccs3)=NN2C(=O)CSc2nc(=O)n3cc(C)ccc3n2)cc1 (stereo not drawn),-9%,-19%,-25%,.,1%,-14%
O=C(Nc1nnc(SCc2ccc(F)cc2)s1)C1=COCCO1,1%,19%,?,.,-17%,13%
COc1ccc(NC(=O)c2ccco2)c(NC(=O)c2ccc([N+](=O)[O-])cc2)c1,12%,5%,?,.,2%,-2%
Cn1c(=O)c2c(nc(CN3CCN(C(=O)c4ccco4)CC3)n2CCCc2ccccc2)n(C)c1=O,7%,-1%,?,-8%,-2%,-5%
Cc1ccc2c(CN3CCC(C)CC3)cc(=O)oc2c1C,?,?,?,.,17µM*,?
CC(=O)Nc1nc(-c2ccc3c(c2)OCO3)cs1,16%,2.2µM*,?,.,9.5µM*,3.5µM*
CCOC(=O)c1c(S(=O)(=O)N2CCC(C(=O)Nc3ccc(C)cc3C)CC2)c(C)n(C)c1C,.,.,.,.,-2%,.
Cc1oc2c(C)c3oc(=O)c(CC(=O)N[C@@H](CCCNC(N)=O)C(=O)O)c(C)c3cc2c1C,0%,0%,0%,.,?,-4%
COc1ccc(S(=O)(=O)N2CCCCCC2)cc1C(=O)N1CCCCC1,?,-1%,-6%,.,17µM*,-6%
CCCN1C(C)C(C(=O)OCC)=CN(Cc2cccc(I)c2)S1(=O)=O (stereo not drawn),-1%,.,-2%,.,.,.
O=C(COc1cccc(Br)c1)N/N=C1\CCCc2ccccc21,9%,15%,?,10%,?,7%
Cc1nc2sc3c(c2c(=O)o1)CCCC3,3%,-1%,2%,-8%,0%,-1%
Cc1cccc(NC(=O)C2CCCN(C(=O)Nc3ccc(F)cc3)C2)c1 (stereo not drawn),-3%,-6%,-2%,.,3%,-2%
SMILES,ELG1 genotox,Rab9 prom act,ELG1 repair inh,SMN2 splice enh,FLuc modulator,NPC1 prom act
Cc1ccc(S(=O)(=O)CCc2ccncc2)cc1,-10%,0%,?,.,3%,-6%
COc1ccc(-c2csc(-c3cc4ccccc4oc3=N)n2)cc1,0%,0%,21%,5%,5.4µM*,1%
O=C(O)c1cc2c(=O)c3ccccc3oc2nc1C(F)(F)F,0%,-4%[1.84 µM],0%,.,2%,-6%
O=C1OC(c2ccccc2)=C/C1=C/N1CCOCC1,?,?,?,?,?,25%
COc1ccc(N2C(=O)C(Cl)=C(NCc3ccccc3)C2=O)cc1,12%,6%,25%,0%,21µM*,-1%
c1cncc(-c2noc(-c3ccco3)n2)c1,?,4µM*,?,-1%,?,3.2µM*
COc1ccc(Cn2cccc(NC(=O)Nc3cccc(OC)c3)c2=O)cc1,-7%,2%,?,.,21µM*,0%
O=C(COC(=O)c1nc(-c2ccccc2)n(-c2cccc(C(F)(F)F)c2)n1)NCc1cccs1,3%,1%,11%,-6%,-2%,0%
O=C1Nc2ccc(S(=O)(=O)NCC3CCCO3)c3cccc1c23 (stereo not drawn),9%,3%,-7%,.,-2%,-4%
CCCn1nnc(NC(=O)c2ccc(-c3ccccc3)cc2)n1,?,2.5µM*,?,?,9.5µM*,2.5µM*
CCOC(=O)c1ccc2c(c1)N(Cc1ccccc1C)C(=O)c1ccccc1S2=O (stereo not drawn),-5%,-6%,16µM*,-58%,-2%,-8%
CCn1c(SCC(=O)c2ccc(O)c(O)c2)nnc1-c1ccccc1,21µM*,-8%,?,?,?,-2%
COc1cc(NC(=O)C2=C(N3CCOCC3)/C(=C\c3ccc(Br)cc3)CC2)cc(OC)c1OC,-6%,3%,18µM*,16%,-2%,-3%
COc1ccccc1N1C(=O)Cc2ccccc2C1=O,-1%,-7%,10%,.,2%,-3%
Cc1cccc(C(=O)Nc2cc3c(cc2N2CCCCC2)n(C)c(=O)n3C)c1,.,.,.,-4%,-4%,.
C=CCOc1c(/C=N\NC(N)=O)cccc1OC,1%,0%,0%,.,-1%,-9%
Cc1ccc2nc(-c3cccc(N)c3)oc2c1,1.6µM*,3.5µM*,?,?,0.21µM*,0.89µM*
COc1ccc2c(=O)c(Oc3ccc(C(=O)O)cc3)c(C(F)(F)F)oc2c1,?,?,?,2.5µM*,?,?
CC(=O)c1ccc(-c2cccc(-c3cc(=O)oc4ccc(C(C)(C)C)cc34)c2)cc1,0%,.,-20%,.,.,.
CCCCNc1c(-c2ccc(SC(C)CC)c(OC)c2)nc2ccc(Cl)cn12 (stereo not drawn),-1%,.,-14%,.,.,.
